According to PubChem BioAssay (NCATS):
Values joined by “and” are separate entries in the source; they are usually repeats but may differ in a detail not shown here. Equal entries are not always repeated. Active and inactive are the calls of the source. Calls come from the whole dose curve.

Assay: qHTS drug screen for cell cycle checkpoint inhibitors in PARPi-resistant BRCA-mutant ovarian cancer cell lines. (AID 1963452)
Conditions: PEO1/OlaR viability, CellTiter-Glo luminescence, 96 h; for Z-AUC: stronger effect = lower value
Source text: Women's Malignancies Branch, Center for Cancer Research (CCR),
National Cancer Institute (NCI), National Institutes of Health (NIH), Bethesda, MD
Poly (ADP-ribose) polymerase inhibitors (PARPis) have changed the treatment paradigm in breast cancer gene (BRCA) - mutant high-grade serous ovarian carcinoma (HGSC). However, most patients eventually develop resistance to PARPis, highlighting an unmet need for improved therapeutic strategies. Using high-throughput drug screens, we identified ataxia telangiectasia and rad3-related protein/checkpoint kinase 1 (CHK1) pathway inhibitors as cytotoxic and further validated the activity of the CHK1 inhibitor (CHK1i) prexasertib in PARPi-sensitive and -resistant BRCA-mutant HGSC cells and xenograft mouse models. CHK1i monotherapy induced DNA damage, apoptosis, and tumor size reduction. We then conducted a phase 2 study (NCT02203513) of prexasertib in patients with BRCA-mutant HGSC. The treatment was well tolerated but yielded an objective response rate of 6% (1 of 17; one partial response) in patients with previous PARPi treatment. […] BRCA reversion mutation in previously PARPi-treated BRCA-mutant patients was not associated with resistance to CHK1i.
Among others, 1082 oncology drugs, both approved and investigational, were prioritized based on their status in clinical trial development. […] Drugs with average Z-AUC values less than -1.0 in all three cell lines were classified as "hits" resulting in 151 oncology drug hits. The screen also confirmed cross-resistance between olaparib and other PARPis (rucaparib, niraparib, and talazoparib) in PARPi-resistant PEO1/OlaR and PEO4.
[1] G. L. Lin, K. M. Wilson, M. Ceribelli, B. Z. Stanton, P. J. Woo, S. Kreimer, E. Y. Qin, X. Zhang, J. Lennon, S. Nagaraja, P. J. Morris, M. Quezada, S. M. Gillespie, D. Y. Duveau, A. M. Michalowski, P. Shinn, R. Guha, M. Ferrer, C. Klumpp-Thomas, S. Michael, C. McKnight, P. Minhas, Z. Itkin, E. H. Raabe, L. Chen, R. Ghanem, A. C. Geraghty, L. Ni, K. I. Andreasson, N. A. Vitanza, K. E.Warren, C. J. Thomas, M. Monje, Therapeutic strategies for diffuse midline glioma from high-throughput combination drug screening. Sci. Transl. Med. 11, (2019).
[2] T. M. Yamamoto, A. McMellen, Z. L. Watson, J. Aguilera, R. Ferguson, E. Nurmemmedov, T. Thakar, G. L. Moldovan, H. Kim, D. M. Cittelly, A. M. Joglar, E. P. Brennecke, H. Wilson, K. Behbakht, M. J. Sikora, B. G. Bitler, Activation of Wnt signaling promotes olaparib resistant ovarian cancer. Mol. Carcinog. 58, 1770 - 1782 (2019).
PROTOCOL TABLE (as described by Inglese J, Shamu CE and Guy RK. 2007)
SEQUENCE No. (e.g., 1, 2, 3, etc.); […] (e.g., Cells, Incubation, Reagent, etc.); VALUE; DESCRIPTION.
1; Compounds; 20nL; 1536-well white tissue culture-treated plates.
2; Cells; 5 uL; PEO1, PEO4, and PEO1/OlaR cells at 600 cells per well.
3; Incubation; 96 hr; 37C, 95% humidity, 5% CO2.
4; Reagent; 3 uL; CellTiter-Glo (Promega).
5; Incubation; 15 min; room temperature.
6; Detection; Luminescence, PHERAstar (BMG Labtech) plate reader.
NOTES (numbers refer to Sequence numbers above)
1. MIPE 5.0 compounds were acoustically dispensed by Echo Acoustic Liquid Handler (Beckman Coulter Life Sciences). Each compound was plated at an 11-point concentration range with 1:3 dilution. Bortezomib, a proteasome inhibitor (final concentration, 20 uM), was used as a positive.
2. PEO1, PEO4, and PEO1/OlaR were trypsinized and dispensed in 5 uLof growth medium using a Multidrop Combi dispenser at a density of 600 cells per well to allow compounds to be present during the exponential growth phase.
3. Plates were incubated for 96 hours at standard incubator conditions and covered by a stainless steel gasketed lid to prevent evaporation.
4. Three microliters of CellTiter-Glo (Promega) were added to each well.
5. Plates were incubated at room temperature for 15 min with a stainless-steel lid in place.
6. Luminescence readings were taken using PHERAstar (BMG Labtech). […]

[1] = measured here: PEO1 parental Z-AUC
Potency is the fitted concentration of half-maximal effect.

Compound	Potency	Z-AUC [1]	Z-AUC (measured here: PEO4 Z-AUC)	Z-AUC
CN(C)C1CCN(C(=O)c2ccc(NC(=O)Nc3ccc(-c4nc(N5CCOCC5)nc(N5CCOCC5)n4)cc3)cc2)CC1	309 nM (active) and 692 nM (active)	-2.41 and -1.47	-1.87 and -2.03	
COc1cccc(Nc2ncnn3ccc(CN4CC[C@@H](N)[C@H](O)C4)c23)c1	2.19 µM (active)	-1.46	-1.16	
Cc1ccc(-c2ccc3c(ccc4sc5c(c43)NC[C@@H](C)NC5=O)n2)cn1		0.305	-0.383	-0.119 (inactive)
CCn1c(=O)c(-c2ccn[nH]2)cc2c(C)nc(N)nc21		-0.106	-0.63	-0.643 (inactive)
C[C@H]1[C@H](O)O[C@@H]2O[C@@]3(C)CC[C@H]4[C@H](C)CC[C@@H]1[C@@]24OO3		0.808	1.02	1.05 (inactive)
CC[C@@](C)(Nc1ccnc(-c2c[nH]c3ncccc23)n1)C(=O)NCC(F)(F)F		-0.201	-0.4	-1.18 (inactive)
CC(C)[C@@H](CS(=O)(=O)C(C)C)N1C(=O)[C@@](C)(CC(=O)O)C[C@H](c2cccc(Cl)c2)[C@H]1c1ccc(Cl)cc1		1.37	1.87	1.18 (inactive)
Cc1c(C(=O)N2CCOc3ccc(-c4ccc(N)nc4)cc3C2)ccc(S(C)(=O)=O)c1F		0.561	0.378	0.331 (inactive)
C[C@@H]1CCN(C(=O)N2CCCC2)C[C@@H]1N(C)c1ncnc2[nH]ccc12		0.799	1.07	-0.093 (inactive)
FC(F)(F)c1ccc(Nc2nc(-c3c(C(F)(F)F)nc4ccccn34)cs2)cc1		-1.08	-1.77	-2.12 (inactive)
Cc1ccc(NC(=O)Nc2cc(C(F)(F)F)ccc2F)cc1Nc1ccc2c(c1)NC(=O)/C2=C\c1ccc[nH]1		0.106	0.2	0.377 (inactive)
CCCCNc1ncc2c(-c3ccc(F)cc3)nn(CC3CCC(N)CC3)c2n1 (configuration not stated)		-0.901	-1.35	-1.02 (inactive)
CCOCc1nc2c(N)nc3ccccc3c2n1CC(C)(C)O		-0.509	-0.947	-0.746 (inactive)
O=C(/C=C/c1cccc(S(=O)(=O)Nc2ccccc2)c1)NO		-1.03	-1.35	-0.934 (inactive)
